We go through nine compounds from PubChem BioAssay (Tox21).

Assay [1] can be described thus: qHTS assay to identify aromatase inhibitors - cell viability counter screen (AID 743084).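 Note: cells stimulated with testosterone during compound exposure; nearly all actives have a fitted effect of over 55% in size.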
Assay [2] concerns the target Aryl hydrocarbon receptor (Homo sapiens) (UniProt P35869). Kind of assay: qHTS assay to identify small molecule that activate the aryl hydrocarbon receptor (AhR) signaling pathway (AID 743085).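 Note: HG2L7.5c1 human HepG2 liver cells with stably integrated DRE-driven firefly reporter; series mostly up to about 70 µM; nearly all actives have a fitted effect of over 15% in size.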 Put shortly:
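Cell line HG2L7.5c1 (human hepatoma, 20× DRE-luc). Plated, 5 h 37C, compound/DMSO added, 24 h 37C. CellTiter-Fluor 30 min 37C → fluorescence; then ONE-Glo 30 min RT → luminescence.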

A short description of assay [3]: qHTS assay to identify small molecule that activate the aryl hydrocarbon receptor (AhR) signaling pathway - cell viability counter screen (AID 743086).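 Note: HepG2 liver cells carrying the AhR DRE luciferase reporter; series mostly up to about 70 µM; nearly all actives have a fitted effect of over 45% in size.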 The procedure, abridged:
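HepG2-AhR-luc (HG2L7.5c1) cells, 4000/well, were preincubated 5 h at 37C, exposed to compound in qHTS format for 24 hr at 37C, then given CellTiter-Fluor for 30 min; viability was read as fluorescence in the reporter wells.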

Assay [4] addresses Peroxisome proliferator-activated receptor gamma (Homo sapiens) (UniProt P37231). Kind of assay: qHTS assay to identify small molecule agonists of the peroxisome proliferator-activated receptor gamma (PPARg) signaling pathway (AID 743094; active = well fitted activation curve with a large enough effect in the signal ratio in the repeat runs, not every such curve was filed as active; the % refers to the signal ratio). The procedure, abridged:
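Agonism was assessed in a beta-lactamase reporter system, HEK293H cells with a stably integrated UAS-bla construct under PPARg control; the 17 h treatment at 37C preceded a 1 h room-temperature FRET substrate read.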

A short description of assay [5]: qHTS assay to identify small molecule antagonists of the peroxisome proliferator-activated receptor gamma (PPARg) signaling pathway - cell viability counter screen (AID 743194). Note: nearly all actives have a fitted effect of over 55% in size. The procedure, abridged:
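PPARg-UAS-bla HEK293H cells were plated, rested 5 h at 37 C, then treated with compounds plus rosiglitazone (50 nM final) for 17 h at 37 C; viability was then read by CellTiter-Glo luminescence after 30 min at room temperature.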

Assay [6] can be described thus: qHTS assay for small molecule agonists of the antioxidant response element (ARE) signaling pathway - cell viability counter screen (AID 743203; calls by dose curve; note: nearly all actives have a fitted effect of over 55% in size). The procedure, abridged: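 ATP content via CellTiter-Glo luminescence served as the viability measure. Cells: ARE-bla HepG2, 2,000 per well. Exposure: 16 hrs, 37C/5% CO2.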
Assay [7] in a line: qHTS assay to identify small molecule agonists of the peroxisome proliferator-activated receptor delta (PPARd) signaling pathway - cell viability counter screen (AID 743211). Note: nearly all actives have a fitted effect of over 55% in size. The procedure, abridged: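 HEK293H PPARd-bla, 3000 cells/well; 5 h preincubation 37C/5% CO2; cpd in DMSO, 17 h 37C; B/G FRET substrate 2 h RT; CellTiter-Glo 30 min RT, luminescence.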
Assay [8] deals with Peroxisome proliferator-activated receptor delta (Homo sapiens) (UniProt Q03181). The assay is described as follows: qHTS assay to identify small molecule agonists of the peroxisome proliferator-activated receptor delta (PPARd) signaling pathway (AID 743212; calls by dose curve). Put shortly:
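Beta-lactamase reporter read by fluorescence (LiveBLAzer B/G FRET, 2 h, room temperature). Test agents, in DMSO, incubated at 37 C with PPARd-bla HEK293H cells.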

The nature of assay [9]: qHTS assay to identify small molecule antagonists of the peroxisome proliferator-activated receptor delta (PPARd) signaling pathway - cell viability counter screen (AID 743213). Note: nearly all actives have a fitted effect of over 50% in size. The procedure, abridged: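 In this counter screen, HEK293H cells carrying a UAS-beta-lactamase reporter are co-treated with test compounds and 300 nM L165041 (final) for 17 h at 37 C; cell viability is quantified by CellTiter-Glo luminescence.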

Assay [10] deals with Bile acid receptor (Homo sapiens) (UniProt Q96RI1). Kind of assay: qHTS assay to identify small molecule antagonists of the farnesoid-X-receptor (FXR) signaling pathway (AID 743217; active = well fitted inhibition curve with a large enough effect in the signal ratio in the repeat runs, not every such curve was filed as active; the % refers to the signal ratio). The procedure, abridged: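 Test compounds are pin-transferred onto FXR-bla HEK 293T cells, then chenodeoxycholic acid is added at 50 uM final. After 16 h at 37 °C, LiveBLAzer B/G substrate is applied for 2 h at room temperature and fluorescence read.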

The nature of assay [11]: qHTS assay to identify small molecule agonists of the farnesoid-X-receptor (FXR) signaling pathway - cell viability counter screen (AID 743218). Note: nearly all actives have a fitted effect of over 45% in size. The procedure, abridged:
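Quantitative HTS counter screen measuring ATP-based viability via CellTiter-Glo luminescence in HEK 293T cells carrying a UAS-driven beta-lactamase reporter, after 16 h compound exposure at 37 C.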

Assay [12] addresses Bile acid receptor (Homo sapiens) (UniProt Q96RI1). Kind of assay: qHTS assay to identify small molecule agonists of the farnesoid-X-receptor (FXR) signaling pathway (AID 743220; active = well fitted activation curve with a large enough effect in the signal ratio in the repeat runs, not every such curve was filed as active; the % refers to the signal ratio). The procedure, abridged: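 FXR-UAS-bla HEK 293T cells carrying a UAS-driven beta-lactamase reporter were plated for 5 h at 37C/5% CO2, then exposed to DMSO-dissolved Tox21 10K compounds for 16 h at 37C. A LiveBLAzer B/G FRET substrate was loaded for 2 h at room temperature before fluorescence reading.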

The nature of assay [13]: qHTS assay to identify small molecule antagonists of the farnesoid-X-receptor (FXR) signaling pathway - cell viability counter screen (AID 743221; active = well fitted cell-killing curve with a large enough effect in the repeat runs, not every such curve was filed as active; note: nearly all actives have a fitted effect of over 50% in size). Put shortly:
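Luminescence from CellTiter-Glo measures cytotoxicity in GeneBLAzer FXR-UAS-bla HEK 293T cells. Cells were exposed to compounds with 50 uM chenodeoxycholic acid (final) for 16 h at 37 C, in wells also used for the reporter readout.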

Assay [14] deals with Vitamin D3 receptor (Homo sapiens) (UniProt P11473). Kind of assay: qHTS assay to identify small molecule agonists of the vitamin D receptor (VDR) signaling pathway (AID 743222; calls by dose curve). Put shortly:
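Tox21 cell reporter format: VDR-bla line, 16 h compound exposure in 5% CO2 at 37C, then fluorescence intensity after 2 h with LiveBLAzer B/G FRET substrate.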

For assay [15] the target is unchanged. The assay is described as follows: qHTS assay to identify small molecule antagonists of the vitamin D receptor (VDR) signaling pathway (AID 743223; active = well fitted inhibition curve with a large enough effect in the signal ratio in the repeat runs, not every such curve was filed as active; the % refers to the signal ratio). Put shortly: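 Antagonist mode uses 1alpha,25-dihydroxyvitamin D3 at 3 nM final as stimulus. VDR-bla cells receive compounds in DMSO, incubate 16 h at 37C, then a beta-lactamase FRET substrate for 2 h at room temperature before fluorescence measurement.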

A short description of assay [16]: qHTS assay for small molecule agonists of the antioxidant response element (ARE) signaling pathway (AID 743202; active = well fitted activation curve with a large enough effect in the signal ratio in the repeat runs, not every such curve was filed as active; the % refers to the signal ratio; note: potency is the fitted concentration of half-maximal effect). Put shortly:
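Following a 16 h, 37 C exposure of reporter HepG2 cells (ARE-driven beta-lactamase, 2,000 cells/well) to compounds, FRET substrate was applied for 2 h at room temperature and fluorescence intensity recorded.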

Assay [17] in a line: qHTS assay for small molecule activators of the heat shock response signaling pathway (AID 743210; active = well fitted activation curve with a large enough effect in the signal ratio in the repeat runs, with a control signal flat, not every such curve was filed as active; the % refers to the signal ratio; note: series mostly up to about 63 µM). Put shortly: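 Heat shock element–beta-lactamase HeLa reporter cells; qHTS with compounds for 5 h at 37 C; detection by FRET substrate fluorescence after 2.5 h at RT.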
Assay [18] has as its target Peroxisome proliferator-activated receptor delta (Homo sapiens) (UniProt Q03181). The assay is described as follows: qHTS assay to identify small molecule antagonists of the peroxisome proliferator-activated receptor delta (PPARd) signaling pathway (AID 743215; active = well fitted inhibition curve with a large enough effect in the signal ratio in the repeat runs, not every such curve was filed as active; the % refers to the signal ratio;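 note: cells stimulated with agonist L165041 at 300 nM final during compound exposure; series mostly up to about 62 µM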). The procedure, abridged:
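Here, a reporter line (HEK293H, beta-lactamase under a UAS) measures PPARd signaling. Compounds are tested against agonist L165041 at 300 nM final concentration over 17 h at 37 C, with fluorescence read after substrate.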

Assay [19] in a line: qHTS assay for small molecule activators of the heat shock response signaling pathway - cell viability counter screen (AID 743209). Note: nearly all actives have a fitted effect of over 50% in size. Put shortly:
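Compounds dissolved in DMSO were added to overnight-plated HSE-bla HeLa cells and left 5 h at 37 C. Cell viability was quantified by luminescence using CellTiter-Glo.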

The target in assay [20] is Peroxisome proliferator-activated receptor gamma (Homo sapiens) (UniProt P37231). The assay is described as follows: qHTS assay to identify small molecule antagonists of the peroxisome proliferator-activated receptor gamma (PPARg) signaling pathway (AID 743191; calls by dose curve; note: series mostly up to about 63 µM; nearly all actives have a fitted effect of over 30% in size). Put shortly:
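GeneBLAzer PPARg UAS-bla HEK293H cells carrying a UAS-driven beta-lactamase reporter were plated at 3000 cells/well, preincubated 5 h at 37C, then given compound for 17 h at 37C; LiveBLAzer B/G FRET substrate was read after 1 h at room temperature.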

Records with an inconclusive call do not appear. Calls of active or inactive are those of the source. Unless noted, calls come from the whole dose curve; as a rule, active = well fitted curve in the direction sought with a large enough effect in the repeat runs; inconclusive = weak or mixed curves; inactive = no such curve, though single readings can be large; an effect the other way counts as inactive or inconclusive.

Sequence of Peroxisome proliferator-activated receptor gamma (Homo sapiens) (P37231 whole entry, looked up): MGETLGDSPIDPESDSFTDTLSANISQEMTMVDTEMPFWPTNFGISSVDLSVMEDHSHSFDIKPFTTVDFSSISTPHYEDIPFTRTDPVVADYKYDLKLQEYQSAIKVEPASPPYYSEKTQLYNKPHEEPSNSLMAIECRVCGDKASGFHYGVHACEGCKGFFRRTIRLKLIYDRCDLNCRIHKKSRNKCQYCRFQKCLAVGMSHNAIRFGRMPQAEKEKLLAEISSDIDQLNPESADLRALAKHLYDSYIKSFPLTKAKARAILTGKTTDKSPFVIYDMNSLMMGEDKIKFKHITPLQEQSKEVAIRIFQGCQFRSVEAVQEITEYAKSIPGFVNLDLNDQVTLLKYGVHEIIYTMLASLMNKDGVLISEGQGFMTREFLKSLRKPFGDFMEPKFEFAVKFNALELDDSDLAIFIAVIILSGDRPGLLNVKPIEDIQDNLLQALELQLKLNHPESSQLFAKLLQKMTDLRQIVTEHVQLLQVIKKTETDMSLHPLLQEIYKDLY
Sequence of Vitamin D3 receptor (Homo sapiens) (P11473 whole entry, looked up): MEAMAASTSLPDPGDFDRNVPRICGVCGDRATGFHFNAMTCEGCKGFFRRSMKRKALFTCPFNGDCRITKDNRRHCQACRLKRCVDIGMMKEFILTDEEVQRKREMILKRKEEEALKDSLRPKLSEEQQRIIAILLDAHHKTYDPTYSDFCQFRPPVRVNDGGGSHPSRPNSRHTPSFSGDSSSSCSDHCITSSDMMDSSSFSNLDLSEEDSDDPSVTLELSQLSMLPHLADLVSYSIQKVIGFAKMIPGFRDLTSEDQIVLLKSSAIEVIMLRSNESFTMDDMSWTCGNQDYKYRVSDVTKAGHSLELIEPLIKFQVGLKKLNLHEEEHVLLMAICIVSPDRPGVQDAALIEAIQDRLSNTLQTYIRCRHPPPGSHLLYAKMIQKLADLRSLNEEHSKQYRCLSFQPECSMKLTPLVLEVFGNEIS
Sequence of Bile acid receptor (Homo sapiens) (Q96RI1 whole entry, looked up): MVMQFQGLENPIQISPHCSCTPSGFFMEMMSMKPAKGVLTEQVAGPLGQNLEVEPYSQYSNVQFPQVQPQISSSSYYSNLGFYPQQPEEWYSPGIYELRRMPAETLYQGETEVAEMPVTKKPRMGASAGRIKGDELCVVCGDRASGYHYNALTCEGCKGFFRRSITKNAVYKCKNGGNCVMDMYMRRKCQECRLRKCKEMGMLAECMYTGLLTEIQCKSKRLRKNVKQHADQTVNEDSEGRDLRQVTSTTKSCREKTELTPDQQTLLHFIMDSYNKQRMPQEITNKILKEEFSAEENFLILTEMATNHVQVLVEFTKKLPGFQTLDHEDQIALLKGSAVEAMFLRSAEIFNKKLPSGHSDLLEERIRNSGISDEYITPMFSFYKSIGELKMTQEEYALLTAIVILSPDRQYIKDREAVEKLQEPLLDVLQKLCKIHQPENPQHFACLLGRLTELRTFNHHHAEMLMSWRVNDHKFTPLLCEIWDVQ
Sequence of Peroxisome proliferator-activated receptor delta (Homo sapiens) (Q03181 whole entry, looked up): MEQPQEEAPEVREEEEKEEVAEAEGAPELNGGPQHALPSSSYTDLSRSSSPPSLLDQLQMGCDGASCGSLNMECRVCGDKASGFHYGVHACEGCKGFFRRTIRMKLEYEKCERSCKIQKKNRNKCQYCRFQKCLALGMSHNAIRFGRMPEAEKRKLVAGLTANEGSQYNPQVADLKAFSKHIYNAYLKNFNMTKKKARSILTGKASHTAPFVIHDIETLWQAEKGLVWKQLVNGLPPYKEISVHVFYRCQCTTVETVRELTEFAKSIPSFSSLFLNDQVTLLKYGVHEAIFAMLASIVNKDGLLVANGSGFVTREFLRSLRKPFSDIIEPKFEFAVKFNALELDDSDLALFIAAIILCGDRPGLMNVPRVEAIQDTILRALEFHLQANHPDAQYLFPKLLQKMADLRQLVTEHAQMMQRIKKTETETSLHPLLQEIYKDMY
Sequence of Aryl hydrocarbon receptor (Homo sapiens) (P35869 whole entry, looked up): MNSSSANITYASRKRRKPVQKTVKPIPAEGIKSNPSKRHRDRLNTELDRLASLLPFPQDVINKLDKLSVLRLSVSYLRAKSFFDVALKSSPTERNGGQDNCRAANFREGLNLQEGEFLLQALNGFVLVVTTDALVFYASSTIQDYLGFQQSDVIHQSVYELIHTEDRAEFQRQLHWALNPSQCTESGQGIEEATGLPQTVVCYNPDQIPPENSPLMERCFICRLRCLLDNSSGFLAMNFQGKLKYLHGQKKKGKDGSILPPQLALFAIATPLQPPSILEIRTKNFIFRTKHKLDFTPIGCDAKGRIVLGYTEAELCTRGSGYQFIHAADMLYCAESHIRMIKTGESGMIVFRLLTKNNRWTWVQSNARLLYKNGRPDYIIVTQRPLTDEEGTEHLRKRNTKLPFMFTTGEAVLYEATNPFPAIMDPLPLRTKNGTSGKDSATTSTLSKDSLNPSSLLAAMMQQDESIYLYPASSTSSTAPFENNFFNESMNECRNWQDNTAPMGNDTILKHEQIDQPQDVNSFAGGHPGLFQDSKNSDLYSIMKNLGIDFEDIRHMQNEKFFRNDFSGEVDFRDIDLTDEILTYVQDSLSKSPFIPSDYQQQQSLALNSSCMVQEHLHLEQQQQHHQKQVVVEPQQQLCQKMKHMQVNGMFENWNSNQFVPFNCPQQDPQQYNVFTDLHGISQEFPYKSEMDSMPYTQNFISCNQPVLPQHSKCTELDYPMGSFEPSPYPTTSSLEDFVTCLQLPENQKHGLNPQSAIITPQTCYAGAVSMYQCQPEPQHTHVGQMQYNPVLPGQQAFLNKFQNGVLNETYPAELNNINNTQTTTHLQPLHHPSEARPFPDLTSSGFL

With `CCCC/C=C\CCCCCCCCCC=O`, the Potency result in [1], in assay [2], in assay [3], in [10], in assay [11] and in [12] was “inactive” in each case. For the same compound, the call in assay [4], in assay [5], in assay [6], in assay [7], in [8] and in assay [9] was inactive. Further, the call in [13], in assay [14] and in assay [15] was inactive.

With `C[Si](C)(C)C`, the Potency entry in assay [1], in assay [2], in assay [3], in assay [16] and in assay [11] was “inactive” each time. Also, the compound was classed as inactive in assay [4], in assay [6], in assay [17], in [7], in [18] and in assay [13]. Also, the call in assay [14] and in assay [15] was inactive.

As for `CCCC/C=C/C=C\C=O`, the Potency entry in [1], in assay [2], in assay [3], in assay [10], in [11] and in assay [12] was “inactive” in each case. Also, the compound was classed as inactive in assay [4], in assay [5], in assay [6], in assay [19], in [7] and in assay [8]. Also, the compound was classed as inactive in assay [9], in assay [18], in assay [13] and in assay [15].

Regarding `CNS(=O)(=O)CCc1ccc2[nH]cc(C3CCN(C)CC3)c2c1`, the Potency result in [1], in assay [2], in assay [3] and in assay [11] was “inactive” in each case. The compound was classed as inactive in assay [4], in [5], in [6], in assay [17], in assay [7] and in assay [9]. For the same compound, the compound was called inactive in [18], in assay [13] and in assay [15].

Take `CCCN1C[C@H](CSC)C[C@@H]2c3cccc4[nH]cc(c34)C[C@H]21`: the Potency result in assay [1], in assay [2], in assay [3], in assay [20] and in assay [16] was “inactive” each time. The compound was classed as inactive in assay [5], in assay [6], in assay [19], in [8], in [18] and in assay [13]. The compound was classed as inactive in assay [14] and in assay [15].

Regarding `CC(C)(C)c1cc(CCC(=O)NN)cc(C(C)(C)C)c1O`, the Potency result in assay [1], in assay [2], in assay [3], in [16] and in [11] was “inactive” in each case. The compound was classed as inactive in [4], in assay [5], in assay [6], in assay [17], in assay [7] and in assay [9]. The outcome in assay [13], in [14] and in assay [15] was inactive.

On to `CCCCCCCCSCC`, for which the Potency entry in [1], in assay [2], in [3] and in assay [11] was “inactive” each time. For the same compound, the outcome in [4], in assay [5], in assay [6], in [19], in assay [17] and in [7] was inactive. In addition, the compound was called inactive in assay [8], in [9], in assay [18], in [13] and in [14].

Regarding `CC1=CCC(C(C)C)=CC1`, the Potency result in [1], in assay [2], in assay [3], in assay [16] and in assay [11] was “inactive” each time. In addition, the compound was called inactive in [4], in assay [5], in assay [6], in assay [19], in [17] and in assay [7]. For the same compound, the compound was classed as inactive in [9] and in assay [13].

In the case of `O=C(O)C(=O)Cc1ccccc1`, the Potency entry in assay [1], in assay [2], in [3], in [20] and in [11] was “inactive” each time. In assay [16], the Potency was 27.3 µM (active). Moreover, the call in assay [6], in assay [19], in assay [7], in assay [8], in assay [9] and in assay [18] was inactive. Moreover, the compound was called inactive in assay [13], in assay [14] and in assay [15].
